± gives the standard deviation of the averaged measurements. About 5,400 targets were measured; listed, in parts, are those with the largest changes and a random draw of the rest.
Compound: Nc1nc2c(ncn2[C@@H]2O[C@H](COP(=O)(O)OP(=O)(O)OP(=O)(O)O)[C@@H](O)[C@H]2O)c(=O)[nH]1 [guanosine triphosphate]
Assay: NP40-soluble protein abundance relative to vehicle (solubility fold change) (ratio); higher = more soluble protein in presence of GTP
Method in brief: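 Values are fold changes against the detergent-processed vehicle, based on vsn-normalised intensities. Jurkat crude lysate was treated at eight concentrations from 0.1 to 10 mM (10 min at room temperature, then 3 min at 37 °C), solubilised with 0.8% NP40 and benzonase, ultracentrifuged and analysed by TMT-labelled LC-MS/MS over three independent experiments.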

Sequence of UniProt Q86U70 (Q86U70 whole entry): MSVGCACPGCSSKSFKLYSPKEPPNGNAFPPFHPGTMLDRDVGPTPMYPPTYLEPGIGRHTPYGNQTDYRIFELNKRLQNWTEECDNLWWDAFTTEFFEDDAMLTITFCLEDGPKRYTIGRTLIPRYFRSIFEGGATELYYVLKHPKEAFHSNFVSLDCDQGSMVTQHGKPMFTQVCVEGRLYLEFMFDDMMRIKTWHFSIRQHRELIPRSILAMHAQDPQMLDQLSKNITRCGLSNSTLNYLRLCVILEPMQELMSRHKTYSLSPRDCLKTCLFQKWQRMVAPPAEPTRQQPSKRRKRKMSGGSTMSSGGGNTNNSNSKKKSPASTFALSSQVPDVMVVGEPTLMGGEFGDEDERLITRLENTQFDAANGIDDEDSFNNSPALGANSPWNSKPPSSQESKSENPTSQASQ
Sequence of UniProt Q53EL6 (Q53EL6 whole entry): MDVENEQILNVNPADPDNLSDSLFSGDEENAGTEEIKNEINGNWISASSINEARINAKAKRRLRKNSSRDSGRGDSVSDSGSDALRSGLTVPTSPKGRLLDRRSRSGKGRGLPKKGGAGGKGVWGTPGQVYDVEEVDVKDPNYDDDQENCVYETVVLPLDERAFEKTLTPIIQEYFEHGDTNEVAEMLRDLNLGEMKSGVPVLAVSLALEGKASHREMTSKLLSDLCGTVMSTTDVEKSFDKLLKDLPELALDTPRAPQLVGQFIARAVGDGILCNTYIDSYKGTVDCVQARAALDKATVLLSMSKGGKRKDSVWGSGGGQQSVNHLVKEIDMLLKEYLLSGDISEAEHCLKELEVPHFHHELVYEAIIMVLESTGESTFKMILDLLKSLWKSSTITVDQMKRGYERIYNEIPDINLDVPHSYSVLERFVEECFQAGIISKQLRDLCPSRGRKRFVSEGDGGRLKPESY
Sequence of UniProt P55884 (P55884 whole entry): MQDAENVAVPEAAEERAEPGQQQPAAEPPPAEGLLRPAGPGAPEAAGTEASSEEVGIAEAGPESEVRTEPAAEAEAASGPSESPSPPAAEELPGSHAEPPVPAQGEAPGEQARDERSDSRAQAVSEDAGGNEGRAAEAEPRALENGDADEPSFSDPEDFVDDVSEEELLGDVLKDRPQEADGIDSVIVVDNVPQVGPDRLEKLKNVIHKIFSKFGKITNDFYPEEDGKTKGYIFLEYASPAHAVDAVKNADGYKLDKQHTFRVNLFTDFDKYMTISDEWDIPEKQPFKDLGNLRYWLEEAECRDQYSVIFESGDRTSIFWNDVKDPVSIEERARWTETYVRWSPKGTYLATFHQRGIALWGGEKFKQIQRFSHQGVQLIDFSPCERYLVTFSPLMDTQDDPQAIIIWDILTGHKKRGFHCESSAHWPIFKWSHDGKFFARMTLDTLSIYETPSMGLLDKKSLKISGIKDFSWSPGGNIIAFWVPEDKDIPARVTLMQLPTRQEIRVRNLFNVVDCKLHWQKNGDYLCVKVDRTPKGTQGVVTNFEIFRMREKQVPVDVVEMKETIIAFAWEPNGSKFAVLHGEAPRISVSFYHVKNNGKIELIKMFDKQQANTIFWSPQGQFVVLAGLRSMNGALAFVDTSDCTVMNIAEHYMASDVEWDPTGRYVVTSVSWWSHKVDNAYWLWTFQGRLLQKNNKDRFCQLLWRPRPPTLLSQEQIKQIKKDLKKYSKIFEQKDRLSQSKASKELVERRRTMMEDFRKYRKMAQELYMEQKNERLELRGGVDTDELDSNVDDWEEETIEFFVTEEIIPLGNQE
Sequence of UniProt Q13496 (Q13496 whole entry): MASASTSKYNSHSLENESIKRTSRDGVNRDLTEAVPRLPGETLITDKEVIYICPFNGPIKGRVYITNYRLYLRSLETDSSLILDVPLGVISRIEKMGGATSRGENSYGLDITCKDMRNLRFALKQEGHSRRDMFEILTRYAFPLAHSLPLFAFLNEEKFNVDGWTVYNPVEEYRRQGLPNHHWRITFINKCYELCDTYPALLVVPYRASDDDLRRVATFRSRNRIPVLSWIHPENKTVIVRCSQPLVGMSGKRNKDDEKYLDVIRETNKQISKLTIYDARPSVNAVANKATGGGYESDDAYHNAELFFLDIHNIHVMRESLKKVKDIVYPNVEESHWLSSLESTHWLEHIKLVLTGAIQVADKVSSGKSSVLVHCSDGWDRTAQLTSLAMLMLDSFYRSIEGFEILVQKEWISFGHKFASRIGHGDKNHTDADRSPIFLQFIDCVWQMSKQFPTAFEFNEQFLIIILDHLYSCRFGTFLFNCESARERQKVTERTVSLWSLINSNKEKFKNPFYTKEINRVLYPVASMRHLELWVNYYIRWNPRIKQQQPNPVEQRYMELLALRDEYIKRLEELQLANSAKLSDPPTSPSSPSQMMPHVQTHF
Sequence of UniProt P60891 (P60891 whole entry): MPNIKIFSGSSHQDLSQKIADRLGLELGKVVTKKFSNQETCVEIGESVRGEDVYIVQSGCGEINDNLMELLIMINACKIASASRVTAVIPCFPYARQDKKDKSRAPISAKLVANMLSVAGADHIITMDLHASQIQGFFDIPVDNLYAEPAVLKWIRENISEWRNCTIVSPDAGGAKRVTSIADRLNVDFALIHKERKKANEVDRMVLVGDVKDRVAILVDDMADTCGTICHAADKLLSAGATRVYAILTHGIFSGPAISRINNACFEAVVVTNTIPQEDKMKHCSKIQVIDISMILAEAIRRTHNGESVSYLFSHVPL
Sequence of UniProt P62995 (P62995 whole entry): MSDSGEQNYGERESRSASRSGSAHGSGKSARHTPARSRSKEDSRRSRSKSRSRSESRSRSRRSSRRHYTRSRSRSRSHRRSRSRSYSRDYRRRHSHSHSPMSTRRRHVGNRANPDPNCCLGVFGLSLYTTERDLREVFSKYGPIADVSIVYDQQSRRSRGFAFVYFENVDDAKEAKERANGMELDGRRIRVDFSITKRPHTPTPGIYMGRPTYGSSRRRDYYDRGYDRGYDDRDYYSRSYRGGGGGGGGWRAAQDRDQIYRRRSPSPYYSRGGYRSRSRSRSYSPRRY
Sequence of UniProt Q8NE71 (Q8NE71 whole entry, one chain of several): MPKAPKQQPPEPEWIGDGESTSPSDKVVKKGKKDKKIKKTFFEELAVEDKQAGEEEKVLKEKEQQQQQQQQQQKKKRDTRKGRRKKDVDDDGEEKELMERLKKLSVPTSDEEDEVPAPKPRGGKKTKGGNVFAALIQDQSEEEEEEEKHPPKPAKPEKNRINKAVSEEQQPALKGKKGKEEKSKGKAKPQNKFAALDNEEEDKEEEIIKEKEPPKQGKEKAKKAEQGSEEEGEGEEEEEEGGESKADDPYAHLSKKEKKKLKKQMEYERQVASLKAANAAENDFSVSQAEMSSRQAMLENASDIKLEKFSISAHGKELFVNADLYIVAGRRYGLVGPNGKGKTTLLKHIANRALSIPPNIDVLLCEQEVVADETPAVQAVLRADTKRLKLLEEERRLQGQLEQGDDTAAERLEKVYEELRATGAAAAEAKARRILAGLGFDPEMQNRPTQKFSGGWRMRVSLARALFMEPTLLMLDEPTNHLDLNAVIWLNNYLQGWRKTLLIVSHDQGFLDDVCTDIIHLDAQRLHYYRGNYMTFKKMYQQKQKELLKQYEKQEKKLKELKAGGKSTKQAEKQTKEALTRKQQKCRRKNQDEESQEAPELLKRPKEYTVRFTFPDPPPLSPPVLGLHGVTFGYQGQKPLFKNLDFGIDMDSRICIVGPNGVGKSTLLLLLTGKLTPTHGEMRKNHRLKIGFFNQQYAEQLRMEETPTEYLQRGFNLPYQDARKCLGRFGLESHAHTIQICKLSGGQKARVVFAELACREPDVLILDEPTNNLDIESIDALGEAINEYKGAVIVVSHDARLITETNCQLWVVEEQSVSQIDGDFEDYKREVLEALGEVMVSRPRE
Sequence of UniProt Q8TBE9 (Q8TBE9 whole entry): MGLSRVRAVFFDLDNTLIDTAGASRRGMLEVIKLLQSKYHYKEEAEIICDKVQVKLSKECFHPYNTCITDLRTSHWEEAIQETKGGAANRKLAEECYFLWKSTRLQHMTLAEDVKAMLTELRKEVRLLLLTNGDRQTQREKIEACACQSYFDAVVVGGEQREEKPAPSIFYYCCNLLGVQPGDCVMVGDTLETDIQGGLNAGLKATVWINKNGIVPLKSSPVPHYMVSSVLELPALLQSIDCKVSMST
Sequence of UniProt Q7Z3B4 (Q7Z3B4 whole entry): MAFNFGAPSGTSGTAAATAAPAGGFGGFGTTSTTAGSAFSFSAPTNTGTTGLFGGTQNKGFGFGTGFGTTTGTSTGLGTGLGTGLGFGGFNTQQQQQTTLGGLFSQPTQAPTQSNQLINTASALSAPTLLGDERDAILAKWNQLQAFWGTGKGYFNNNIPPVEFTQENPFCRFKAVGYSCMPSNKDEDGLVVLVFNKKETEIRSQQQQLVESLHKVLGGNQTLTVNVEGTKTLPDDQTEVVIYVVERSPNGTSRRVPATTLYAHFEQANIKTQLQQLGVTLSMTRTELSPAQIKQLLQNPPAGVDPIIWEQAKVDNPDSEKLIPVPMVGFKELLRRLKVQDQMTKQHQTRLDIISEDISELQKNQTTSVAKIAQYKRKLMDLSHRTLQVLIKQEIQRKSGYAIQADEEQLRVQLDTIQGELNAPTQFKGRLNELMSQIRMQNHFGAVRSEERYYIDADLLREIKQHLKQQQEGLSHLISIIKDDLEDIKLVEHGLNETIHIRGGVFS
Sequence of UniProt P61006 (P61006 whole entry): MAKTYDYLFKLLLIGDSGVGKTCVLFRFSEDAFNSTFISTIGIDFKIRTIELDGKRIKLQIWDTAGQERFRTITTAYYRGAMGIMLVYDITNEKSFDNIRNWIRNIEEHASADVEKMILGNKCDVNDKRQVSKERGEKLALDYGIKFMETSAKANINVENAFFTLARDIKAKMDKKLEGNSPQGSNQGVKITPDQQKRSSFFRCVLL
Sequence of UniProt Q86V88 (Q86V88 whole entry): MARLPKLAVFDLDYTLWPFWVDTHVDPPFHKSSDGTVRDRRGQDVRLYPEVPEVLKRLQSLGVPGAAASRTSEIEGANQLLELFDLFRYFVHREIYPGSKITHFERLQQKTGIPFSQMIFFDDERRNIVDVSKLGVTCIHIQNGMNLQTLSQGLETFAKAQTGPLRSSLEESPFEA

Target	NP40-soluble protein abundance (concentration: 0.1mM)	NP40-soluble protein abundance (concentration: 0.5mM)	NP40-soluble protein abundance (concentration: 1mM)	NP40-soluble protein abundance (concentration: 2mM)	NP40-soluble protein abundance (concentration: 4mM)	NP40-soluble protein abundance (concentration: 6mM)	NP40-soluble protein abundance (concentration: 8mM)	NP40-soluble protein abundance (concentration: 10mM)
ASCC3 (UniProt Q8N3C0)	1 ± 0.066	1.09 ± 0.026	1.06 ± 0.032	1.16 ± 0.091	1.32 ± 0.17	1.38 ± 0.22	1.53 ± 0.26	1.73 ± 0.27
RAB8A (UniProt P61006)	0.928 ± 0.03	0.95 ± 0.039	0.903 ± 0.041	0.849 ± 0.068	0.812 ± 0.064	0.858 ± 0.085	0.828 ± 0.046	0.81 ± 0.075
UniProt Q13085|A0A087X126	1.09 ± 0.08	1.09 ± 0.11	1.03 ± 0.088	1.07 ± 0.14	1.05 ± 0.11	1.04 ± 0.097	0.975 ± 0.072	0.956 ± 0.056
UniProt Q15843|S4R3E9	1.1 ± 0.29	0.839 ± 0.092	1.25 ± 0.31	0.955 ± 0.21	1.09 ± 0.29	0.994 ± 0.18	1.11 ± 0.4	1.07 ± 0.25
UniProt P62995|P62995-3	1.08 ± 0.077	1.36 ± 0.24	1.64 ± 0.54	1.73 ± 0.47	1.61 ± 0.64	1.54 ± 0.58	1.54 ± 0.62	1.41 ± 0.64
UniProt P60891	1.03 ± 0.072	1.15 ± 0.18	1.18 ± 0.22	1.26 ± 0.25	1.29 ± 0.23	1.3 ± 0.28	1.28 ± 0.27	1.26 ± 0.23
NOTCH2 (UniProt Q04721)	0.991 ± 0.023	1.03 ± 0.042	1.086 ± 0.0064	1.12 ± 0.069	0.967 ± 0.22	1.08 ± 0.23	1.08 ± 0.028	1.06 ± 0.08
UniProt Q6KCM7|Q6KCM7-2|Q6KCM7-3|Q6KCM7-4|Q6KCM7-5|Q6KCM7-6	1.12 ± 0.041	1.08 ± 0.034	1.06 ± 0.058	1.04 ± 0.016	1.04 ± 0.066	1.019 ± 0.0034	0.982 ± 0.061	0.989 ± 0.098
UniProt Q8WUF8|Q8WUF8-3	1.03 ± 0.14	1.03 ± 0.051	0.978 ± 0.14	1 ± 0.044	0.966 ± 0.028	1.01 ± 0.014	0.959 ± 0.021	0.99 ± 0.023
UniProt Q14789|Q14789-2	1 ± 0.019	0.984 ± 0.041	1.02 ± 0.022	0.989 ± 0.049	0.993 ± 0.026	1 ± 0.035	1.02 ± 0.046	1.01 ± 0.051
SLC44A1 (UniProt Q8WWI5)	0.943 ± 0.066	0.931 ± 0.078	0.926 ± 0.061	0.894 ± 0.093	0.934 ± 0.07	0.879 ± 0.1	0.899 ± 0.1	0.938 ± 0.08
THOC5 (UniProt Q13769)	1.18 ± 0.0098	1.35 ± 0.093	1.5 ± 0.18	1.83 ± 0.36	2.21 ± 0.56	2.3 ± 0.66	2.45 ± 0.77	2.37 ± 0.74
UniProt Q63HQ0	0.923 ± 0.075	0.935 ± 0.056	0.951 ± 0.099	0.911 ± 0.13	1.02 ± 0.16	0.961 ± 0.12	0.952 ± 0.091	0.972 ± 0.11
UniProt Q86U86|Q86U86-8|Q86U86-2|Q86U86-4|Q86U86-5|Q86U86-7|Q86U86-9	1.07 ± 0.048	1.14 ± 0.078	1.21 ± 0.092	1.38 ± 0.11	1.53 ± 0.12	1.61 ± 0.16	1.72 ± 0.16	1.78 ± 0.18
UniProt Q53EL6|Q53EL6-2	0.992 ± 0.14	1.08 ± 0.18	1.12 ± 0.24	1.23 ± 0.34	1.45 ± 0.45	1.66 ± 0.47	1.81 ± 0.48	2.16 ± 0.58
MTM1 (UniProt Q13496)	1.01 ± 0.078	1.08 ± 0.088	0.961 ± 0.043	0.99 ± 0.076	0.933 ± 0.093	0.962 ± 0.093	0.93 ± 0.057	0.891 ± 0.087
UniProt P55884|P55884-2	1.02 ± 0.042	1.07 ± 0.056	1.03 ± 0.068	1.14 ± 0.18	1.29 ± 0.26	1.46 ± 0.33	1.55 ± 0.34	1.75 ± 0.36
UniProt Q6NW34|Q6NW34-2	0.848 ± 0.051	0.888 ± 0.08	0.881 ± 0.074	0.85 ± 0.031	0.839 ± 0.071	0.929 ± 0.032	0.871 ± 0.059	0.93 ± 0.012
UniProt Q7Z3B4|Q7Z3B4-3	1.02 ± 0.051	1 ± 0.021	1 ± 0.038	1.01 ± 0.032	1.06 ± 0.062	1.07 ± 0.065	1.12 ± 0.055	1.18 ± 0.092
KPNB1 (UniProt Q14974)	0.986 ± 0.053	0.988 ± 0.03	1.01 ± 0.035	0.989 ± 0.037	1.01 ± 0.041	0.993 ± 0.033	1 ± 0.033	0.992 ± 0.028
UniProt Q2TB10|A0A087WXB4	1.04 ± 0.1	1.15 ± 0.14	1.15 ± 0.12	1.36 ± 0.28	1.68 ± 0.48	1.9 ± 0.44	2.04 ± 0.64	2.54 ± 1.1
UniProt Q8TDZ2|Q8TDZ2-4	1.01 ± 0.056	0.965 ± 0.069	0.946 ± 0.021	0.9475 ± 0.0091	0.9237 ± 0.0088	0.899 ± 0.019	0.921 ± 0.016	0.879 ± 0.058
UniProt Q86V88|Q86V88-2	0.975 ± 0.052	0.901 ± 0.079	0.953 ± 0.11	0.872 ± 0.064	0.869 ± 0.048	0.839 ± 0.089	0.858 ± 0.058	0.88 ± 0.078
LARP1 (UniProt Q6PKG0)	1.02 ± 0.039	1.11 ± 0.06	1.32 ± 0.1	1.46 ± 0.11	1.66 ± 0.16	1.78 ± 0.17	1.88 ± 0.22	1.99 ± 0.22
UniProt Q68E01|Q68E01-2	1.01 ± 0.028	1.01 ± 0.026	1.03 ± 0.027	1.03 ± 0.03	1.08 ± 0.026	1.12 ± 0.053	1.11 ± 0.036	1.11 ± 0.021
NANP (UniProt Q8TBE9)	1.07 ± 0.15	0.981 ± 0.11	0.954 ± 0.14	0.982 ± 0.16	0.904 ± 0.12	0.877 ± 0.14	0.891 ± 0.2	0.861 ± 0.15
UniProt P62879	0.978 ± 0.035	1.01 ± 0.064	0.917 ± 0.031	0.947 ± 0.074	0.924 ± 0.05	0.937 ± 0.054	0.913 ± 0.048	0.893 ± 0.09
LDB1 (UniProt Q86U70)	1.066 ± 0.0088	1.04 ± 0.05	1 ± 0.056	0.989 ± 0.024	0.938 ± 0.043	0.951 ± 0.021	0.968 ± 0.047	0.931 ± 0.036
Q5STZ8|Q8NE71 (UniProt Q8NE71)	1.03 ± 0.023	1.02 ± 0.019	0.96 ± 0.053	0.987 ± 0.043	0.993 ± 0.06	0.997 ± 0.046	0.994 ± 0.066	0.984 ± 0.092

Source: the supplement of paper PMC6411743
